PTPN22 act – LYP phosphatase activators, primary screen, biochemical, DiFMUP fluorescence, 2 µM | AID 697, 2007 | hit rate 0.11% among 96,000 | activation, % at 2 µM | recombinant LYP; 0 = plate median, 100 = signal doubled | Tyrosine-protein phosphatase non-receptor type 22 (Homo sapiens), Q9Y2R2;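 active = activation at 2 µM above a set limit, the mean plus 5 SD, cut at about 37% in these data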
Target sequence (Q9Y2R2 whole entry, looked up): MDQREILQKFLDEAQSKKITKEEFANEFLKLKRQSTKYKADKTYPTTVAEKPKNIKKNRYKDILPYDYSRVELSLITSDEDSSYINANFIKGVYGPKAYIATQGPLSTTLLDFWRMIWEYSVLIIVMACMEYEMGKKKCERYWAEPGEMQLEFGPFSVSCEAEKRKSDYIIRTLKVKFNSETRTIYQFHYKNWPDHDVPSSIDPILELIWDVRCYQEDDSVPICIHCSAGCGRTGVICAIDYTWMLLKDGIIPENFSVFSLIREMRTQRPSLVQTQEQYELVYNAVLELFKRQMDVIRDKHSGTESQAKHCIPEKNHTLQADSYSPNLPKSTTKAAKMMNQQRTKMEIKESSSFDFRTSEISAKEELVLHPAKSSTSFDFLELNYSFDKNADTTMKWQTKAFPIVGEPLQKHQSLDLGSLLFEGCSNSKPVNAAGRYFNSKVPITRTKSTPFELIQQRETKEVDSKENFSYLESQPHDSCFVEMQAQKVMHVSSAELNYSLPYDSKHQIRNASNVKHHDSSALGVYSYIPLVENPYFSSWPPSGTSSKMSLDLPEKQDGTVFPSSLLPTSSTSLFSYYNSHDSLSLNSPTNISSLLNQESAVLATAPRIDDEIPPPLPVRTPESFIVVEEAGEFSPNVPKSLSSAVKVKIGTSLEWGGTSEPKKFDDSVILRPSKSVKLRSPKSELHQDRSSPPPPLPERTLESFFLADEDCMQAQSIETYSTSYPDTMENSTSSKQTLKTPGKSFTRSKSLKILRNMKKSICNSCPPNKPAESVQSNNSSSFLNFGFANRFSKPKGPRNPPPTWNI
LYP inh 2 – PTPN22 phosphatase inhibitors, primary screen, biochemical, DiFMUP fluorescence, 2 µM | Tyrosine-protein phosphatase non-receptor type 22 (Homo sapiens), Q9Y2R2 | recombinant LYP catalytic domain | inhibition, % at 2 µM | hit rate 0.21% among 96,000 | AID 640, 2007;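 active = inhibition at 2 µM at or above a set limit, the screen mean plus 3 SD, cut at about 24% in these data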
Measles CPE – compounds protecting cells from measles virus cytopathic effect, primary screen, measles RdRp inhibitor project, single point, MLSMR library, absorbance. Measles virus-infected cells, CPE protection. protection (pct of control), % at 4 µM. hit rate 1.5% among 140,000. AID 841, 2007; in the data active = protection mostly above about 24%, no sharp cut-off; inactive = mostly below about 26%
Each line names hits and unclear results; the compound was inactive in the other large screens. Rows were chosen to be rich in hits. Some 1.7% of all compounds tested hit in one or more screens of this group.

CCn1c(CNc2ccc(OC)cc2)nnc1SCC(=O)Nc1ccc(F)cc1	none
Cc1onc(-c2c(F)cccc2Cl)c1C(=O)Nc1sc2c(c1C(N)=O)CCC2	none
Nc1c(C2=NCCO2)nnn1Cc1ccccc1	Measles CPE 40.7
O=C(COc1ccc(Br)cc1CO)Nc1ccc(F)cc1	none
CCOc1cccc(OCCCCN2CCOCC2)c1	Measles CPE 79.9
O=C(Nc1ccc(Cl)cc1)Nc1ccccc1C(=O)NCc1ccco1	Measles CPE 38
COc1ccc(N2CCN(c3nc4ccccc4n3CC(=O)c3ccccc3)CC2)cc1	none (no result: PTPN22 act, LYP inh 2)
O=C(NCCCN1CCCC1)C1CCN(C(=O)c2cc3sccc3n2Cc2ccc(F)cc2)CC1	none
N#Cc1ccc(CSc2nnc(-c3ccncc3)n2CCc2ccccc2)cc1	none
CCOc1cc(/C=N/NC(N)=O)cc(Br)c1OCC(=O)Nc1ccccc1C	none
CCCS(=O)(=O)n1nc(-c2ccc(OC)cc2)cc1N	Measles CPE 27
COc1ccc2c(c1)[nH]c1c(=O)n(CCN3CCCC3)cnc12	none
O=C(COc1ccc(F)cc1)NCC1CCCO1 (stereo not given)	Measles CPE 42.7
CCCC1(C(=O)OCC)NC(c2ccc(N(C)C)cc2)C2C(=O)N(c3ccccc3)C(=O)C21 (stereo not given)	none
Cc1cc(C)n2nc(C(=O)NCc3ccccc3)cc2n1	Measles CPE 43
CCN(CC)S(=O)(=O)c1ccc(N=NC2=C(O)CC(C)(C)CC2=O)cc1	none (no result: PTPN22 act, LYP inh 2)
CN1CCN(c2nc3c(c(=O)[nH]c(=O)n3C)n2CC(N)=O)CC1	Measles CPE 28.6
CCCOc1ccc(C(C)=O)cc1CSCCC#N	Measles CPE 40.0
Cc1cc(C(=O)CSc2n[nH]c(N)n2)c(C)n1-c1ccccc1	Measles CPE 26
O=c1cc(-c2ccc(Cl)c(Cl)c2)[nH][nH]1	none
CC(=O)Nc1ccc(NC(=O)c2ccc(NS(=O)(=O)c3cc(C(C)(C)C)cc(C)c3C)cc2)cc1	none (no result: PTPN22 act, LYP inh 2)
COC(=O)c1nnn(Cc2ccccc2)c1N	none
CN(C)CCCOC(=O)COc1ccc(C(C)(C)C)cc1	Measles CPE 25.0 (no result: PTPN22 act, LYP inh 2)
O=C(CSc1ccc(Cl)cc1)N1CCN(c2ccc(Cl)cc2[N+](=O)[O-])CC1	none
COc1ccc2cc3cc(C(=O)NCc4ccc5c(c4)OCO5)oc3nc2c1	none
COc1ccc(C(=O)CSc2ncn[nH]2)cc1OC	Measles CPE 47.9
CC(C)(C)c1ccc(C2CC2C(=O)N/N=C\c2cc3ccccc3nc2Cl)cc1 (stereo not given)	Measles CPE 51
COc1oc(-c2ccccc2C)nc1C(F)(F)F	none
Cc1ccc2nc(NC(=O)c3cccc(-c4cc5ccccc5oc4=O)c3)sc2c1	LYP inh 2 26
COc1ccc2cc3cc(C(=O)N4CCN(Cc5ccc6c(c5)OCO6)CC4)oc3nc2c1	LYP inh 2 25.9
O=C(Nc1ccccc1C(=O)NCc1ccco1)c1ccccc1	none
COc1cccc2cc(C(=O)Nc3cccnc3N3CCOCC3)c(=O)oc12	none
CCCCn1nc2cc(C(=O)NCc3ccc(C(F)(F)F)cc3C(F)(F)F)ccc2c1OCC	Measles CPE active
Cc1ccc2c(CC(=O)NCc3ccc4c(c3)OCO4)coc2c1	none
CC(C)(C)n1nnnc1C(c1cccc(C#N)c1)N1CCCc2ccccc21 (stereo not given)	none
O=C(CC1SCCNC1=O)Nc1cc(Cl)cc(Cl)c1 (stereo not given)	none
CCc1ccc(NC(=O)N(CCOC)C2CCN(C(C)=O)CC2)cc1	Measles CPE 65
CC(C)CCn1c(SCC(=O)N2CC(=O)Nc3ccccc32)nc2scc(-c3cccs3)c2c1=O	none
Cc1cccc2cc3c(N)c(C#N)sc3nc12	none
CCOC(=O)NC(=O)CSc1nnnn1-c1ccccc1	none
CCOC(=O)CN1C(=O)S/C(=C/c2cc(C)n(-c3ccccn3)c2C)C1=O	none
COc1cc(CNCCSc2nnnn2C)cc(Br)c1OCc1ccccc1F	none
O=C(CC1SC(=O)N(Cc2cccc3ccccc23)C1=O)Nc1nccs1 (stereo not given)	none
CC(=O)c1nc(N2C(=O)CC(Cc3cc(C)cc(C)c3)C2=O)sc1C (stereo not given)	none (no result: PTPN22 act, LYP inh 2)
CN(C)/C=N/c1sc2c(c1C#N)CCCCC2	none (no result: PTPN22 act, LYP inh 2)
Cc1ccc(S(=O)(=O)/N=C(\c2ccccc2)N(C)S(=O)(=O)c2ccc(C)cc2)cc1	none
Cc1c(NC(=O)c2cnn3c2NC(c2ccc(Br)cc2)CC3C(F)(F)F)c(=O)n(-c2ccccc2)n1C (stereo not given)	none
CCCn1c(N)c(Br)c(=O)[nH]c1=O	Measles CPE 45 (no result: PTPN22 act, LYP inh 2)
CCc1ccc(NC(=S)N(CCCN2CCN(C)CC2)Cc2cccs2)cc1	Measles CPE 53 (no result: PTPN22 act, LYP inh 2)
CCOC(=O)c1cc(-c2ccccc2)sc1NC(=O)CC	none (no result: PTPN22 act, LYP inh 2)
N#Cc1cc(C#N)c(N2CCN(c3ccccn3)CC2)nc1N	none
Cc1nn(C(C)(C)C)c(OC(=O)C2CCCC2)c1S(=O)(=O)c1ccccc1	none
Cc1cc(C(=O)Cn2nnc3ccccc3c2=O)c(C)n1-c1ccccc1F	Measles CPE 97
S=c1[nH]nc(COc2ccccc2)n1/N=C/C(Cl)=C/c1ccccc1	LYP inh 2 28
COc1ccc(Br)cc1C(=O)N/N=C/c1ccc2c(c1)n(C)c(=O)n2C	Measles CPE 37.5 (no result: PTPN22 act, LYP inh 2)
O=c1c2c3c(sc2nc2n1CCC2)CCC3	Measles CPE 35.8
C=C(C)c1cccc(C(C)(C)NC(=O)Nc2cc(C)ccc2OC)c1	Measles CPE 60.3
O=[N+]([O-])c1ccc(Sc2ccc(Cl)c(Cl)c2)nc1	none
O=C(O)c1sccc1SCc1ccc(Cl)c(Cl)c1	none
Cn1c(=O)[nH]c(=O)c2c1nc(N1CCCCC1)n2CC(O)CN1CCCCC1 (stereo not given)	none
NC(=O)COC(=O)CC(NC(N)=O)c1ccc(Cl)cc1 (stereo not given)	Measles CPE 37 (no result: PTPN22 act, LYP inh 2)
O=C(CN1CCN(c2nc(-c3ccc(Cl)cc3)cs2)CC1)NCc1ccco1	none
CCOc1ccc(N=C(C)c2ccccc2O)cc1	none (no result: PTPN22 act, LYP inh 2)
COCCCN(C(=O)c1ccco1)c1nc(-c2cc(OC)ccc2OC)cs1	none
CC(=O)c1nc(N2C(=O)CC(Cc3cccc(C)c3)C2=O)sc1C (stereo not given)	Measles CPE 42.8
COc1cccc(C(=O)N/N=c2\sc3ccccc3n2C)c1	Measles CPE 26 (no result: PTPN22 act, LYP inh 2)
COc1ccc(C(=O)Nc2cccc(/C(C)=N/NC(=O)c3ccc([N+](=O)[O-])cc3)c2)cc1OC	none
Cc1cc(C(=O)OCC(=O)Nc2nc(-c3ccccc3)cs2)c(C)o1	none (no result: PTPN22 act, LYP inh 2)
O=C(Nc1ccc2nc(-c3cccs3)[nH]c2c1)c1cccs1	none
COc1ccc(CNC(=O)Nc2cccs2)cc1OC	none
c1ccc(-c2nc(NCC3CCCO3)c3oc4ccccc4c3n2)cc1 (stereo not given)	Measles CPE 80
CN(C)Cc1cc(CN(C)C)c(O)c(CCc2ccccc2)n1	none
COc1ccc(CCNC(=O)C2(C)CCC(=O)N2Cc2ccc3c(c2)OCO3)cc1OC (stereo not given)	none
CCn1c(SCC(=O)Nc2cccnc2Cl)nnc1-c1ccccc1	none (no result: PTPN22 act, LYP inh 2)
O=C(Cn1nnc(-c2ccccc2F)n1)Nc1ccc(S(=O)(=O)NC2CCCC2)cc1	Measles CPE 35
CCCCCCCCCSc1n[nH]c(N)n1	Measles CPE 60
O=C(NC1CCCC1)C(c1ccc(N2CCOCC2)cc1)N(Cc1ccccc1)C(=O)c1ccco1 (stereo not given)	none
CCOC(=O)N1CCN(C(=O)c2ccc(Cl)c(S(=O)(=O)Nc3ccccc3)c2)CC1	none
CC(C)c1ccccc1NC(=O)Cn1c(-c2ccccc2Cl)nc2ccccc21	none (no result: PTPN22 act, LYP inh 2)
COc1ccc(Cl)cc1CSc1n[nH]c(C)n1	Measles CPE 27.0
Cn1ncc2c(Nc3cccc(C(=O)O)c3)ncnc21	none
Cc1ccc(OC(=O)C(C)c2cccc(C(=O)c3ccccc3)c2)cc1 (stereo not given)	none

Screening results deposited in PubChem by several laboratories.
